Data from PubChem BioAssay AID1159580 (chemical genetic matrix, 2015).
The whole screen tested about 5,500 compounds, of which about 2,000 (36%) were called active. About 18% were inconclusive and are not listed. Cut-off read from the data, not from the text of the source: active = normalized growth mostly below about 0.91 (no sharp cut-off); inconclusive = no clear call, values can overlap the other calls; inactive = mostly above about 0.92. The list shows a part of the results.

Experiment: chemical genetic growth profiling, strain panel (AID 1159580);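 note: tested at 20 µM; growth read once vehicle control cultures reached saturation at 30 °C; 1 = growth at the plate median or of vehicle wells; lower values mean less growth of the strain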
Conditions: growth OD

Measured: normalized growth

C[C@@H]1O[C@@H](O[C@H]2C[C@@H](O)[C@]3(CO)C4C(CC[C@]3(O)C2)[C@@]2(O)CC[C@H](C3=CC(=O)OC3)[C@@]2(C)C[C@H]4O)[C@H](O)[C@H](O)[C@H]1O (some centres not stated)
inactive: S. cerevisiae deletion strains, locus YKL009W, strain mrt4, active compounds read low 0.991 | S. cerevisiae deletion strains, locus YKL068W, active compounds read low 0.998 | S. cerevisiae deletion strains, locus YKL085W, strain MDH1 (second series), active compounds read low 0.993 | S. cerevisiae deletion strains, locus YKL085W, strain MDH1, active compounds read low 0.993 | S. cerevisiae deletion strains, locus YKL160W, strain elf1, active compounds read low 0.993 | S. cerevisiae deletion strains, locus YKR001C, strain vps1, active compounds read low 1.01 | S. cerevisiae deletion strains, locus YKR026C, strain gcn3, active compounds read low 1.02 | S. cerevisiae deletion strains, locus YKR091W, strain srl3, active compounds read low 1.01 | S. cerevisiae deletion strains, locus YLL001W, strain dnm1, active compounds read low 1.03 | S. cerevisiae deletion strains, locus YLL026W, active compounds read low 1.03 | S. cerevisiae deletion strains, locus YLL041C, strain sdh2, active compounds read low 1.01 | S. cerevisiae deletion strains, locus YLR027C, strain aat2, active compounds read low 1.01 | S. cerevisiae deletion strains, locus YLR039C, strain RIC1, active compounds read low 1.09 | S. cerevisiae deletion strains, locus YLR058C, strain SHM2, active compounds read low 1.02 | S. cerevisiae deletion strains, locus YLR102C, strain apc9, active compounds read low 0.997 | S. cerevisiae deletion strains, locus YLR113W, strain HOG1, active compounds read low 1.01 | S. cerevisiae deletion strains, locus YLR221C, strain rsa3, active compounds read low 1.02 | S. cerevisiae deletion strains, locus YLR258W, strain gsy2, active compounds read low 1.02 | S. cerevisiae deletion strains, locus YLR262C, strain YPT6 (second series), active compounds read low 1.02 | S. cerevisiae deletion strains, locus YLR262C, strain YPT6, active compounds read low 1.09 | S. cerevisiae deletion strains, locus YLR268W, strain sec22, active compounds read low 0.98 | S. cerevisiae deletion strains, locus YLR320W, strain mms22, active compounds read low 1.03 | S. cerevisiae deletion strains, locus YLR330W, strain CHS5, active compounds read low 1.01 | S. cerevisiae deletion strains, locus YLR342W, strain FKS1 (second series), active compounds read low 1.04 | S. cerevisiae deletion strains, locus YLR342W, strain FKS1, active compounds read low 1.02 | S. cerevisiae deletion strains, locus YLR357W, strain rsc2, active compounds read low 1.01 | S. cerevisiae deletion strains, locus YLR370C, strain arc18, active compounds read low 1.05 | S. cerevisiae deletion strains, locus YLR371W, strain rom2, active compounds read low 0.989 | S. cerevisiae deletion strains, locus YLR384C, strain iki3, active compounds read low 1.02 | S. cerevisiae deletion strains, locus YLR418C, strain cdc73, active compounds read low 0.971 | S. cerevisiae deletion strains, locus YML016C, strain PPZ1, active compounds read low 1.02 | S. cerevisiae deletion strains, locus YML032C, strain rad52, active compounds read low 0.997 | S. cerevisiae deletion strains, locus YML120C, strain ndi1, active compounds read low 1.04 | S. cerevisiae deletion strains, locus YML124C, strain tub3, active compounds read low 0.987 | S. cerevisiae deletion strains, locus YMR058W, strain fet3, active compounds read low 1.02 | S. cerevisiae deletion strains, locus YMR078C, strain ctf18, active compounds read low 0.981 | S. cerevisiae deletion strains, locus YMR125W, strain sto1, active compounds read low 1.02 | S. cerevisiae deletion strains, locus YMR129W, active compounds read low 1.02 | S. cerevisiae deletion strains, locus YMR205C, strain PFK2, active compounds read low 0.995 | S. cerevisiae deletion strains, locus YMR223W, strain ubp8, active compounds read low 0.998 | S. cerevisiae deletion strains, locus YMR231W, strain pep5, active compounds read low 1.02 | S. cerevisiae deletion strains, locus YMR263W, strain SAP30, active compounds read low 1.01 | S. cerevisiae deletion strains, locus YMR307W, strain GAS1, active compounds read low 1.17 | S. cerevisiae deletion strains, locus YNL067W, strain RPL9B, active compounds read low 1.01 | S. cerevisiae deletion strains, locus YNL071W, strain lat1, active compounds read low 1.03 | S. cerevisiae deletion strains, locus YNL183C, strain NPR1, active compounds read low 0.963 | S. cerevisiae deletion strains, locus YNL209W, strain ssb2, active compounds read low 1.02 | S. cerevisiae deletion strains, locus YNL233W, strain BNI4, active compounds read low 1.03 | S. cerevisiae deletion strains, locus YNL248C, strain rpa49, active compounds read low 0.985 | S. cerevisiae deletion strains, locus YNL250W, strain rad50, active compounds read low 1.02 | S. cerevisiae deletion strains, locus YNL271C, strain bni1, active compounds read low 0.985 | S. cerevisiae deletion strains, locus YNL298W, strain CLA4, active compounds read low 0.996 | S. cerevisiae deletion strains, locus YNL307C, strain MCK1, active compounds read low 0.999 | S. cerevisiae deletion strains, locus YNL322C, strain KRE1 (second series), active compounds read low 1.01 | S. cerevisiae deletion strains, locus YNL322C, strain KRE1, active compounds read low 1.02 | S. cerevisiae deletion strains, locus YNR049C, strain mso1, active compounds read low 1.03 | S. cerevisiae deletion strains, locus YNR052C, strain pop2, active compounds read low 0.981 | S. cerevisiae deletion strains, locus YOL006C, strain TOP1, active compounds read low 1.03 | S. cerevisiae deletion strains, locus YOL012C, strain htz1 0.899 | S. cerevisiae deletion strains, locus YOL147C, strain pex11, active compounds read low 0.997 | S. cerevisiae deletion strains, locus YOR001W, strain rrp6, active compounds read low 1.05 | S. cerevisiae deletion strains, locus YOR061W, strain CKA2, active compounds read low 1.02 | S. cerevisiae deletion strains, locus YOR069W, strain VPS5, active compounds read low 1.02 | S. cerevisiae deletion strains, locus YOR070C, strain gyp1, active compounds read low 1.03 | S. cerevisiae deletion strains, locus YOR080W, strain dia2, active compounds read low 1.03 | S. cerevisiae deletion strains, locus YOR083W, strain WHI5, active compounds read low 0.985 | S. cerevisiae deletion strains, locus YOR106W, strain vam3, active compounds read low 1.01 | S. cerevisiae deletion strains, locus YOR136W, strain idh2, active compounds read low 0.987 | S. cerevisiae deletion strains, locus YOR144C, strain elg1, active compounds read low 0.983 | S. cerevisiae deletion strains, locus YOR184W, strain ser1, active compounds read low 1.01 | S. cerevisiae deletion strains, locus YOR231W, strain MKK1, active compounds read low 1.02 | S. cerevisiae deletion strains, locus YOR265W, strain rbl2, active compounds read low 1.01 | S. cerevisiae deletion strains, locus YOR270C, strain vph1, active compounds read low 1.05 | S. cerevisiae deletion strains, locus YOR290C, strain snf2, active compounds read low 1.04 | S. cerevisiae deletion strains, locus YOR316C, strain cot1, active compounds read low 0.989 | S. cerevisiae deletion strains, locus YPL051W, strain arl3, active compounds read low 1.01 | S. cerevisiae deletion strains, locus YPL078C, strain atp4, active compounds read low 1.02 | S. cerevisiae deletion strains, locus YPL106C, strain sse1, active compounds read low 1.03 | S. cerevisiae deletion strains, locus YPL240C, strain hsp82, active compounds read low 1.03 | S. cerevisiae deletion strains, locus YPL241C, strain CIN2, active compounds read low 1.01 | S. cerevisiae deletion strains, locus YPL256C, strain CLN2, active compounds read low 1.03 | S. cerevisiae deletion strains, locus YPR119W, strain clb2, active compounds read low 0.986 | S. cerevisiae deletion strains, locus YPR141C, strain kar3, active compounds read low 0.989 | S. cerevisiae deletion strains, locus YPR163C, strain tif3, active compounds read low 0.988 | S. cerevisiae deletion strains, locus YPR167C, strain met16, active compounds read low 0.99 | S. cerevisiae deletion strains, strain wtn01, active compounds read low 0.976 | S. cerevisiae strains, strain wild type, active compounds read low 1.02
